Source: PubChem BioAssay (NCI)
Compounds without any hit were thinned out: in the full panel of roughly 79,000, 15% have a hit. Calls of active or inactive are those of the source. Rule as the data show it: active = growth inhibition above about 70%; inactive = the rest.

Legend:
[1] = NCI Yeast Anticancer Drug Screen. Data for the rad52 strain (AID 147);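 also: 0% = growth of vehicle-treated control cultures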; details: S. cerevisiae rad52 mutant growth inhibition, hits give high values
Method in brief: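 Growth of repair-deficient yeast cells was compared between compound-treated and vehicle-treated cultures to give percent inhibition.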

[2] = NCI Yeast Anticancer Drug Screen. Data for the wt1 strain (AID 149);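 also: 0% = growth of vehicle-treated wt1 cultures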; details: S. cerevisiae wt1 strain (SPY 50644) growth inhibition, hits give high values
Method in brief: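 Yeast wt1 strain exposed to compounds; growth inhibition measured relative to vehicle-treated controls.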

[3] = NCI Yeast Anticancer Drug Screen. Data for the rad50EPP+ strain (AID 151);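 also: 0% = growth of vehicle-treated control cultures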; details: S. cerevisiae rad50 mutant strain, hits give high values
Method in brief: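 Measured: growth inhibition of rad50EPP+ yeast. Reference: vehicle-treated controls. Screen uses strains with defined genetic alterations in DNA damage repair or cell cycle control.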

[4] = NCI Yeast Anticancer Drug Screen. Data for the mgt1 strain (AID 153); details: S. cerevisiae mgt1 mutant growth inhibition, hits give high values
Method in brief: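 Compounds were applied to mgt1 mutant yeast, and growth was then compared against vehicle-treated control cultures to give percent inhibition.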

[5] = NCI Yeast Anticancer Drug Screen. Data for the rad50 strain (AID 155);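 also: 0% = growth of vehicle-only cultures of the same strain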; details: S. cerevisiae rad50 strain growth inhibition, hits give high values
Method in brief: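 Yeast carrying a defined DNA repair defect were exposed to test compounds, and growth was compared with vehicle-treated controls to give percent inhibition.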

[6] = NCI Yeast Anticancer Drug Screen. Data for the mec2-1 strain (AID 157); details: S. cerevisiae mec2-1 strain, hits give high values
Method in brief: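 Compounds were applied to mec2-1 yeast cells. Their growth was then compared with that of vehicle-treated cultures to give growth inhibition.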

[7] = NCI Yeast Anticancer Drug Screen. Data for the rad14 strain (AID 159);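 also: 0% = growth of vehicle-treated control cultures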; details: S. cerevisiae rad14 strain growth inhibition, hits give high values
Method in brief: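 Yeast cells carrying a defined DNA-repair defect were exposed to compounds, and growth inhibition was calculated relative to vehicle-treated control cultures.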

[8] = NCI Yeast Anticancer Drug Screen. Data for the sgs1 mgt1 strain (AID 161);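 also: 0% = growth of cultures given vehicle only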; details: S. cerevisiae sgs1 mgt1 strain, hits give high values
Method in brief: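 Percent growth inhibition was derived by comparing compound-exposed mutant yeast with vehicle-exposed cultures. The strain carries alterations in DNA damage repair.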

[9] = NCI Yeast Anticancer Drug Screen. Data for the CLN2oe strain (AID 163);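 also: 0% = growth of vehicle-only control cultures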; details: S. cerevisiae CLN2oe strain, hits give high values
Method in brief: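 Cells of an engineered yeast line with disturbed cell-cycle regulation are treated with compound. Inhibition of growth is then calculated relative to the vehicle-treated reference.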

[10] = NCI Yeast Anticancer Drug Screen. Data for the cln2 rad14 strain (AID 165);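 also: 0% = growth equal to vehicle treated cultures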; details: S. cerevisiae cln2 rad14 strain, hits give high values
Method in brief: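 Strain: cln2 rad14 yeast, altered in cell cycle control and DNA damage repair. Read-out: growth inhibition vs vehicle.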

[11] = NCI Yeast Anticancer Drug Screen. Data for the bub3 strain (AID 167); details: S. cerevisiae bub3 mutant strain, hits give high values
Method in brief: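 Compounds were applied to a genetically altered yeast strain carrying a cell-cycle control defect. Growth inhibition was scored against vehicle-treated controls.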

[12] = NCI Yeast Anticancer Drug Screen. Data for the wt2 strain (AID 169);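 also: 0% = growth of vehicle-treated yeast cultures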; details: S. cerevisiae wt2 strain growth inhibition, hits give high values
Method in brief: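 Growth of compound-treated yeast is measured and expressed as inhibition relative to vehicle-only controls.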

[13] = NCI Yeast Anticancer Drug Screen. Data for the mlh1 strain (AID 171);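 also: 0% = growth of vehicle-treated control cultures of the same strain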; details: S. cerevisiae mlh1 strain growth inhibition, hits give high values
Method in brief: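 Test agents were incubated with yeast bearing a defined DNA damage repair or cell cycle control alteration; values are growth inhibition normalised to vehicle-treated cultures.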

[14] = NCI Yeast Anticancer Drug Screen. Data for the sgs1 strain (AID 173);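 also: 0% = growth of vehicle-only control cultures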; details: S. cerevisiae sgs1 mutant, hits give high values
Method in brief: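 Strain with an altered DNA repair or cell cycle pathway exposed to compound. Growth then measured. Value = inhibition versus vehicle control.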

[15] = NCI Yeast Anticancer Drug Screen. Data for the mlh1 rad18 strain (AID 175); details: S. cerevisiae mlh1 rad18 strain growth inhibition, hits give high values
Method in brief: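 A repair-deficient yeast strain is exposed to test compound, and growth is scored relative to vehicle-treated controls.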

[16] = NCI Yeast Anticancer Drug Screen. Data for the rad18 strain (AID 177); details: S. cerevisiae rad18 mutant growth inhibition, hits give high values
Method in brief: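 DNA-repair-defective yeast; compound treatment; growth inhibition scored against vehicle.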

[17] = at 5.0 µM (retest, dose inferred, filed as 0.5)
[18] = at 50.0 µM (retest, dose inferred, filed as 5.0)

Measured: growth inhibition

CCN(CC)CCN1C(=O)c2cccc3cc(OC)cc(c23)C1=O
active: [1]; at 11.0 µM 72% | [1]; at 33.0 µM 91% | [1]; at 100.0 µM 93% | [3]; at 33.0 µM 86% | [3]; at 100.0 µM 93% | [5]; at 11.0 µM 74% | [5]; at 33.0 µM 90% | [5]; [18] 94% | [5]; at 50.0 µM 79.6% | [5]; at 100.0 µM 93%
inactive: [1]; at 1.2 µM 8% | [1]; at 3.7 µM 48% | [2]; at 1.2 µM -5% | [2]; at 3.7 µM 1% | [2]; at 11.0 µM -3% | [2]; at 33.0 µM -7% | [2]; at 100.0 µM -1% | [3]; at 1.2 µM 9% | [3]; at 3.7 µM 37% | [3]; at 11.0 µM 60% | [4]; at 1.2 µM -10% | [4]; at 3.7 µM -12% | [4]; at 11.0 µM -10% | [4]; at 33.0 µM -4% | [4]; at 100.0 µM 1% | [5]; at 1.2 µM 4% | [5]; at 3.7 µM 43% | [5]; [17] 31% | [6]; at 1.2 µM -10% | [6]; at 3.7 µM -3% | [6]; [17] 5% | [6]; at 11.0 µM -12% | [6]; at 33.0 µM -14% | [6]; [18] 19% | [6]; at 50.0 µM 1.45% | [6]; at 100.0 µM 16% | [7]; at 1.2 µM -10% | [7]; at 3.7 µM 1% | [7]; at 11.0 µM -9% | [7]; at 33.0 µM -6% | [7]; at 100.0 µM 3% | [8]; [17] 13% | [8]; [18] 27% | [8]; at 50.0 µM -4.05% | [9]; at 1.2 µM 2% | [9]; at 3.7 µM -4% | [9]; at 11.0 µM 5% | [9]; at 33.0 µM 7% | [9]; at 100.0 µM 24% | [10]; [17] 27% | [10]; [18] 18% | [10]; at 50.0 µM -3.8% | [11]; at 1.2 µM -9% | [11]; at 3.7 µM -3% | [11]; [17] 11% | [11]; at 11.0 µM -7% | [11]; at 33.0 µM 1% | [11]; [18] 15% | [11]; at 50.0 µM -22.1% | [11]; at 100.0 µM 11% | [12]; at 1.2 µM -23% | [12]; at 3.7 µM -3% | [12]; at 11.0 µM -38% | [12]; at 33.0 µM -35% | [12]; at 100.0 µM 13% | [13]; at 1.2 µM -24% | [13]; at 3.7 µM -5% | [13]; at 11.0 µM -7% | [13]; at 33.0 µM -15% | [13]; at 100.0 µM 9% | [14]; at 1.2 µM -4% | [14]; at 3.7 µM 40% | [14]; at 11.0 µM 42% | [14]; at 33.0 µM 36% | [14]; at 100.0 µM 42% | [15]; [17] 12% | [15]; [18] 36% | [15]; at 50.0 µM -14.2% | [16]; at 1.2 µM 7% | [16]; at 3.7 µM -2% | [16]; at 11.0 µM -13% | [16]; at 33.0 µM -12% | [16]; at 100.0 µM 12%

O=C(Nc1ccccc1)C(=O)C(C(=O)c1ccccc1)C(c1ccccc1)c1ccccc1 (stereo unspecified)
active: [5]; [18] 86% | [5]; at 50.0 µM 82.5% | [6]; [18] 78% | [15]; [18] 74% | [15]; at 50.0 µM 79.8%
inactive: [1]; at 1.2 µM 8% | [1]; at 3.7 µM 10% | [1]; at 11.0 µM 15% | [1]; at 33.0 µM 23% | [1]; at 100.0 µM 36% | [2]; at 1.2 µM 3% | [2]; at 3.7 µM 5% | [2]; at 11.0 µM 4% | [2]; at 33.0 µM 10% | [2]; at 100.0 µM 28% | [3]; at 1.2 µM 0% | [3]; at 3.7 µM 0% | [3]; at 11.0 µM 1% | [3]; at 33.0 µM 2% | [3]; at 100.0 µM -1% | [4]; at 1.2 µM 2% | [4]; at 3.7 µM 1% | [4]; at 11.0 µM 5% | [4]; at 33.0 µM 8% | [4]; at 100.0 µM 42% | [5]; at 1.2 µM 1% | [5]; at 3.7 µM -6% | [5]; [17] 11% | [5]; at 11.0 µM -3% | [5]; at 33.0 µM 26% | [5]; at 100.0 µM 37% | [6]; at 1.2 µM 8% | [6]; at 3.7 µM 7% | [6]; [17] -11% | [6]; at 11.0 µM 10% | [6]; at 33.0 µM 22% | [6]; at 50.0 µM 15.9% | [6]; at 100.0 µM 35% | [7]; at 1.2 µM 3% | [7]; at 3.7 µM 0% | [7]; at 11.0 µM 5% | [7]; at 33.0 µM 18% | [7]; at 100.0 µM 36% | [8]; [17] -5% | [8]; [18] 20% | [8]; at 50.0 µM 29.4% | [9]; at 1.2 µM 5% | [9]; at 3.7 µM 2% | [9]; at 11.0 µM 6% | [9]; at 33.0 µM 24% | [9]; at 100.0 µM 39% | [10]; [17] 5% | [10]; [18] 53% | [10]; at 50.0 µM 41.2% | [11]; at 1.2 µM 2% | [11]; at 3.7 µM 0% | [11]; [17] -2% | [11]; at 11.0 µM 3% | [11]; at 33.0 µM 9% | [11]; [18] 33% | [11]; at 50.0 µM 58.3% | [11]; at 100.0 µM 18% | [12]; at 1.2 µM 1% | [12]; at 3.7 µM 2% | [12]; at 11.0 µM 2% | [12]; at 33.0 µM 12% | [12]; at 100.0 µM 43% | [13]; at 1.2 µM 3% | [13]; at 3.7 µM 2% | [13]; at 11.0 µM 3% | [13]; at 33.0 µM 16% | [13]; at 100.0 µM 31% | [14]; at 1.2 µM 2% | [14]; at 3.7 µM 3% | [14]; at 11.0 µM 3% | [14]; at 33.0 µM 32% | [14]; at 100.0 µM 56% | [15]; [17] -13% | [16]; at 1.2 µM 7% | [16]; at 3.7 µM 10% | [16]; at 11.0 µM 22% | [16]; at 33.0 µM 41% | [16]; at 100.0 µM 47%
